Here are results for 29 compounds from PubChem BioAssay (NCATS).

Unmarked numbers belong to inactive results. Records with an inconclusive call do not appear. Activity calls are given as the source filed them. Unless noted, calls follow the shape of the full dose curve.

The nature of assay [1]: Validation screen for inhibitors of Lassa infection (AID 463096). Also: potency is read from the fitted curve at half-maximal effect.
In assay [2] the target is M-phase phosphoprotein 8 (Homo sapiens) (UniProt Q99549). Briefly: qHTS Validation Assay for Inhibitors for MPP8 Chromodomain Interactions with Methylated Histone Tails (AID 488949; active = well fitted curve in the direction sought with a large enough effect; an effect the other way counts as inactive or inconclusive;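 also: 50 nM MPP8 with 50 nM peptide preformed then compounds added for 30 min; AlphaScreen signal from MPP8 chromodomain bound to biotinylated H3K9me3 peptide; top concentration of the series differs between compounds; % is scaled to controls: 0 for no effect and ±100 for the full control effect; nearly all actives have a fitted effect of over 55% in size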). Summed up: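 50 nM MPP8 + 50 nM b-H3K9me3 peptide, PBS pH 7.4/0.01% Tween-20, 30 min RT; + cpd 30 min RT; + AlphaScreen donor/Ni-chelate acceptor beads 10 ug/mL final, 30 min dark; luminescence read.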
(In general: Quantitative high-throughput screening tests each substance at several concentrations.)

Assay [3] concerns the target Chromobox protein homolog 1 (Homo sapiens) (UniProt P83916). The assay can be described thus: qHTS Validation Assay for Inhibitors of HP1-beta Chromodomain Interactions with Methylated Histone Tails (AID 488953; active = well fitted curve in the direction sought with a large enough effect; an effect the other way counts as inactive or inconclusive; also: potency is read from the fitted curve at half-maximal effect; nearly all actives have a fitted effect of over 50% in size). Summed up: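 AlphaScreen proximity signal from streptavidin donor and nickel chelate acceptor beads (final 10 ug/mL) after 30 min dark incubation. Compounds had 30 min at room temperature with preformed complex of 50 nM HP1-beta and 50 nM b-H3(1-18)K9me3 in PBS pH 7.4 with 0.01% Tween-20.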

Assay [4] can be described thus: Inducers of the Endoplasmic Reticulum Stress Response (ERSR) in human glioma: Validation (AID 504836; active = well fitted curve in the direction sought with a large enough effect; an effect the other way counts as inactive or inconclusive; also: 0% is about no effect). Summed up:
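ERSR induction read as luciferase luminescence (Bright-Glo, 10 min at room temperature) in stably transfected human U87-MG glioma cells exposed to compounds for 16 h, using GRP78 as sensor.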

Assay [5] is described as follows: qHTS for Activators of Parkin Expression: LOPAC Validation Assay (FLuc Reporter) (AID 720573; active = well fitted curve in the direction sought with a large enough effect; an effect the other way counts as inactive or inconclusive). Summed up:
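Cells seeded, 24 h; compounds pinned, 7-pt dose response; 24 h at 37 C/5% CO2; volume reduced; FLuc reagent 10 min RT; luminescence read. Normalization: DMSO = 0, positive control = 100%.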

Assay [6] is described as follows: qHTS Assay for Identifying Gametocytocidal Compounds (AID 743244; active = well fitted curve in the direction sought with a large enough effect; an effect the other way counts as inactive or inconclusive;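 also: % is scaled to controls: 0 for no effect and ±100 for the full control effect; actives lower the fluorescent signal which means gametocytes are killed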). The settings on record: P. falciparum 3D7 stage III-V gametocytes, alamarBlue, 72 h; max response: hits give low values. The method, boiled down: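 Stage III-V P. falciparum 3D7 gametocytes, 20,000 per well, were exposed to compounds for 72 h at 37C, 5% CO2. AlamarBlue was then added for 24 h and viability was read as fluorescence at Ex 525/Em 598 nm.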

The nature of assay [7]: qHTS for Inhibitors of the Functional Ribonucleoprotein Complex (vRNP) of Lassa (LASV) Arenavirus: LASV Primary Screen - GLuc reporter signal (AID 1347082; calls by dose curve; tested in HEK293 reporter line; also: series mostly up to about 57 µM; % is scaled to controls: 0 for no effect and ±100 for the full control effect; nearly all actives have a fitted effect of over 60% in size).
Assay [8] is described as follows: qHTS for Inhibitors of the Functional Ribonucleoprotein Complex (vRNP) of Lassa (LASV) Arenavirus: Viability assay - alamar blue signal for LASV Primary Screen (AID 1347083; calls by dose curve; tested in HEK293 reporter line; also: series mostly up to about 57 µM; % is scaled to controls: 0 for no effect and ±100 for the full control effect; nearly all actives have a fitted effect of over 80% in size).
A short description of assay [9]: qHTS for Inhibitors of the Functional Ribonucleoprotein Complex (vRNP) of Lymphocytic Choriomeningitis Arenaviruses (LCMV): Viability assay - alamar blue signal for LCMV Primary Screen (AID 1347085; calls by dose curve; tested in HEK293 reporter line; also: series mostly up to about 57 µM; % is scaled to controls: 0 for no effect and ±100 for the full control effect; nearly all actives have a fitted effect of over 80% in size).
The target in assay [10] is Nucleoprotein (Lymphocytic choriomeningitis virus (strain Armstrong)) (UniProt P09992). The assay can be described thus: qHTS for Inhibitors of the Functional Ribonucleoprotein Complex (vRNP) of Lymphocytic Choriomeningitis Arenaviruses (LCMV): LCMV Primary Screen - GLuc reporter signal (AID 1347086). Also: series mostly up to about 57 µM; % is scaled to controls: 0 for no effect and ±100 for the full control effect; nearly all actives have a fitted effect of over 70% in size.
Chain of Nucleoprotein (Lymphocytic choriomeningitis virus (strain Armstrong)) (P09992 whole entry, looked up): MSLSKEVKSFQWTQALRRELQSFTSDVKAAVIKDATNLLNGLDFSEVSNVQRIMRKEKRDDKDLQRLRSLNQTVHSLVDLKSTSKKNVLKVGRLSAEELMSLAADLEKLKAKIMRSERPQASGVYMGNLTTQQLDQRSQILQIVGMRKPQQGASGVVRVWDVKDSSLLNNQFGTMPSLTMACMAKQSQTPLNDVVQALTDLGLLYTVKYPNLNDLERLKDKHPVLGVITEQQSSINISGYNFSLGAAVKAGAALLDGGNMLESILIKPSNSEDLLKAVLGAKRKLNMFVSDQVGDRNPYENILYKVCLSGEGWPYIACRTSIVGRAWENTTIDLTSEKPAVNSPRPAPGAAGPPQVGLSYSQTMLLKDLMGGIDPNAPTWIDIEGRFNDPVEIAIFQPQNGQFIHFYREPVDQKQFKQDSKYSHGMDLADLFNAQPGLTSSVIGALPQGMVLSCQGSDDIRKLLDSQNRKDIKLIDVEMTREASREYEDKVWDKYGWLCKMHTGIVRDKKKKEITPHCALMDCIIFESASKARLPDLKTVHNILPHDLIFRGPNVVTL

Chain of M-phase phosphoprotein 8 (Homo sapiens) (Q99549 whole entry, looked up): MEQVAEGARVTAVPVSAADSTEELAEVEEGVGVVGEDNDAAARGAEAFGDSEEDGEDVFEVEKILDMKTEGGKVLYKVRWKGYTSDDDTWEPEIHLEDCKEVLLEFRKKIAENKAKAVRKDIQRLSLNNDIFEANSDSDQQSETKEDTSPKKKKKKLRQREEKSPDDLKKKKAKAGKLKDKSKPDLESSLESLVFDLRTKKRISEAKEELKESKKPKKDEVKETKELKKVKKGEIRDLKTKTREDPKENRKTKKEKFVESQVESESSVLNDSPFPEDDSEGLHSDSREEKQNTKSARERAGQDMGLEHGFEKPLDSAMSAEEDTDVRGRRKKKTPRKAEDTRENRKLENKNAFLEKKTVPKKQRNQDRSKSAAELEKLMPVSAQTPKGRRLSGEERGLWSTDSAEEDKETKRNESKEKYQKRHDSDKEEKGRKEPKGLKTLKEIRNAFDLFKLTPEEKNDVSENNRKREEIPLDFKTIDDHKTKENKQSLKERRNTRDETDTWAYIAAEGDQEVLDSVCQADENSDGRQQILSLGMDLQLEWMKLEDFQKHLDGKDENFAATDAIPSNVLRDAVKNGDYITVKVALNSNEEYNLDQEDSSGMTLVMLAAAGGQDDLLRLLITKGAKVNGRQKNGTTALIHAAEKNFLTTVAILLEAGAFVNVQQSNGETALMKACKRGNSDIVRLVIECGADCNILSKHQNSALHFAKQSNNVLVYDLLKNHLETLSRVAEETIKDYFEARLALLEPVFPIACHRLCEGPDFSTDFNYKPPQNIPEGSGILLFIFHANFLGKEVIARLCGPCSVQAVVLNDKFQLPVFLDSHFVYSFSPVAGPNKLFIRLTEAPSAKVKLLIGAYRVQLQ
Chain of Chromobox protein homolog 1 (Homo sapiens) (P83916 whole entry, looked up): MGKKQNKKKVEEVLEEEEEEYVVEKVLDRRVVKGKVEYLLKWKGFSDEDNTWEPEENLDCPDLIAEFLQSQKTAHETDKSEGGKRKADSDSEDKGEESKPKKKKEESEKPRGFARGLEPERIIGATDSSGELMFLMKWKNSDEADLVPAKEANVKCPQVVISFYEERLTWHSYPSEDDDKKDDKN

As to `COc1ccc2c(c1)CCC1C2CC[C@@]2(C)C1CC[C@@H]2NCCCCCCN1C(=O)C=CC1=O` (stereo partly drawn), the Potency result in assay [1], in assay [2], in assay [7], in assay [8], in assay [9] and in assay [10] was “inactive” throughout. Besides, the Potency in assay [3] is 50.1 µM (active). In addition, the compound was called inactive in assay [4] and in assay [5]. Besides, the max response in [6] is 27.3%.
For the compound `CN1C2CCC1CC(OC(=O)c1c[nH]c3ccccc13)C2` (stereo not drawn), the Potency result in assay [1], in assay [7], in assay [8], in assay [9] and in assay [10] was “inactive” throughout. Besides, the outcome in assay [4] was inactive.
On to `COc1cc(C(O)C(=O)O)ccc1O` (stereo not drawn), for which the Potency result in [1], in assay [7], in assay [8], in [9] and in assay [10] was “inactive” in each case. The compound was classed as inactive in assay [4].
As for `CC1(C)CCC(NC(=O)[C@@H](N)CCC(=O)O)CC1`, the Potency result in [1], in [7], in [8], in assay [9] and in assay [10] was “inactive” throughout. Moreover, the call in [4] was inactive.
Consider `CC(C)NCC(O)COc1ccc(CC(N)=O)cc1` (stereo not drawn), for which the Potency entry in [1], in [7], in [8], in [9] and in assay [10] was “inactive” throughout. Moreover, the compound was classed as inactive in [4].
With `O=C(O)CCCC[C@@H]1CCSS1`, the Potency entry in [1], in [7], in assay [8], in assay [9] and in assay [10] was “inactive” throughout. Besides, the call in assay [4] was inactive.
For `CCCCCC(O)CCCC(=O)O` (stereo not drawn), the Potency entry in [1], in assay [7], in [8], in [9] and in [10] was “inactive” in each case. The call in assay [4] was inactive.
Turning to `N[C@@H](CCCC(=O)O)C(=O)O`, the Potency entry in [1], in assay [7], in assay [8], in assay [9] and in [10] was “inactive” each time. Moreover, the outcome in [4] was inactive.
`CCCCCCCCCC(=O)NC(CN1CCOCC1)[C@H](O)c1ccccc1` (stereo partly drawn): the Potency entry in assay [1], in assay [7], in assay [8], in [9] and in assay [10] was “inactive” each time. The compound was classed as inactive in assay [4].
On to `CCCCC/C=C\CC(O)/C=C/c1cccc(CC(O)CCCCO)n1` (stereo not drawn), for which the Potency entry in assay [1], in assay [7], in assay [8], in assay [9] and in assay [10] was “inactive” in each case. For the same compound, in assay [4], the outcome was inactive.
Take `OCC1O[C@H](O)C(Cl)C(O)C1O` (stereo partly drawn): the Potency result in assay [1], in [7], in assay [8], in assay [9] and in assay [10] was “inactive” in each case. The compound was classed as inactive in assay [4].
On to `CC(/C=C/c1cccc(Oc2ccc(F)cc2)c1)N(O)C(N)=O` (stereo not drawn), for which the Potency result in assay [1], in assay [7], in assay [8], in [9] and in assay [10] was “inactive” in each case. Besides, the compound was classed as inactive in assay [4].
Consider `NC(=O)CC[C@H](N)C(=O)O`, for which the Potency result in assay [1], in assay [7], in [8], in [9] and in assay [10] was “inactive” in each case. Besides, the call in assay [4] was inactive.
Turning to `Cc1cccc(C2CN(C)CCc3c2cc(O)c(O)c3Cl)c1` (stereo not drawn), the Potency result in [1], in assay [7], in [8], in assay [9] and in [10] was “inactive” in each case. Also, the call in assay [4] was inactive.
On to `Oc1cc(O)c2c(c1)O[C@H](c1ccc(O)c(O)c1)[C@@H](O)C2`, for which the Potency entry in assay [1], in [7], in assay [8], in assay [9] and in assay [10] was “inactive” in each case. The result in assay [4] was inactive.
With `CC(C)(C)c1onc(OCP(=O)(O)O)c1CC(N)C(=O)O` (stereo not drawn), the Potency entry in assay [1], in assay [7], in assay [8], in assay [9] and in assay [10] was “inactive” in each case. In addition, in [4], the call was inactive.
For `CCOC(=O)C12CC1/C(=N/O)c1ccccc1O2` (stereo not drawn), the Potency result in assay [1], in assay [7], in [8], in assay [9] and in [10] was “inactive” each time. Also, the outcome in assay [4] was inactive.
In the case of `CC(C)C[C@H](NC(=O)C1OC1C(=O)O)C(=O)NCCCCN=C(N)N` (stereo partly drawn), the Potency entry in assay [1], in [7], in [8], in assay [9] and in assay [10] was “inactive” in each case. Also, in assay [4], the call was inactive.
As to `CCCCCCCCCCCCCCCC(=O)NCC(COP(=O)([O-])OCC[N+](C)(C)C)OCC` (stereo not drawn), in [1], the Potency was 11.2 µM (active). Further, the compound was classed as inactive in [4]. Moreover, the Potency entry in assay [7], in assay [8], in assay [9] and in assay [10] was “inactive” each time.
Turning to `CC(C)C[C@H](NC(=O)[C@H](O)[C@H](N)Cc1ccccc1)C(=O)O`, the Potency entry in assay [1], in assay [7], in assay [8], in assay [9] and in assay [10] was “inactive” throughout. Further, in [4], the compound was classed as inactive.
Take `COc1cc(C(O)CO)ccc1O` (stereo not drawn): the Potency result in assay [1], in [7], in assay [8], in assay [9] and in assay [10] was “inactive” each time. Moreover, the call in assay [4] was inactive.
In the case of `Cc1ccccc1CNc1ncnc2c1ncn2C1OC(CO)C(O)C1O` (stereo not drawn), the Potency entry in [1], in [7], in assay [8], in assay [9] and in assay [10] was “inactive” throughout. For the same compound, the result in [4] was inactive.
In the case of `CCCCS(=N)(=O)CC[C@H](N)C(=O)O` (stereo partly drawn), the Potency result in assay [1], in assay [7], in assay [8], in assay [9] and in assay [10] was “inactive” each time. Moreover, in assay [4], the outcome was inactive.
As to `COc1cccc(OC)c1OCCNCC1COc2ccccc2O1` (stereo not drawn), the Potency result in [1], in assay [7], in [8], in assay [9] and in assay [10] was “inactive” in each case. In addition, the call in [4] was inactive.
In the case of `CC(=O)/C(C)=N/O`, the Potency result in assay [1], in assay [7], in [8], in assay [9] and in assay [10] was “inactive” in each case. The compound was classed as inactive in assay [4].
Take `CC1=C(C(=O)O)N2C(=O)[C@@H](NC(=O)C(N)c3ccccc3)[C@H]2SC1` (stereo partly drawn): the Potency entry in [1], in [7], in assay [8], in assay [9] and in [10] was “inactive” each time. In [4], the result was inactive.
For the compound `S=C(S)OC1CC2CC1C1CCCC21` (stereo not drawn), the Potency result in [1], in [7], in [8], in assay [9] and in assay [10] was “inactive” throughout. Also, in [4], the compound was called inactive.
Turning to `CSC(N)=NCCC[C@H](N)C(=O)O`, the Potency result in assay [1], in assay [7], in [8], in [9] and in assay [10] was “inactive” each time. For the same compound, the compound was called inactive in [4].
`CN1C2CCC1CC(OC(=O)C(O)c1ccccc1)C2` (stereo not drawn): the Potency result in assay [1], in assay [7], in assay [8], in assay [9] and in [10] was “inactive” each time. In addition, the result in [4] was inactive.
